About 83,000 compounds went through this panel and 20% of them were active in at least one assay; those are over-represented in the sample as a whole.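 Compound tested at a single concentration for 48 hours in 96-well plates; a percent growth value below 10 was scored as active.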 Values without a mark were called inactive. Active and inactive are the calls of the source. Where a SMILES comes first, the peptide text is derived from it. The star is where a group is joined. Trt = c1ccc(C(c2ccccc2)(c2ccccc2)*)cc1; Cbz = O=C(OCc1ccccc1)*

Holding throughout (assay): NCI-60 one-dose screen, 48 h (100 = growth as untreated, 0 = no growth, -100 = all killed)
Holding throughout (conditions): 10 µM unless noted

Assay [1] concerns DU-145 prostate.
Assay [2] relates to K-562 leukemia.
The subject of assay [3] is MALME-3M melanoma.
In assay [4] the test system is MDA-MB-231 breast.
Assay [5] has as its system RXF 393 renal.
Assay [6] relates to SF-268 CNS.
In assay [7] the test system is SF-295 CNS.
Assay [8] concerns SF-539 CNS.
Assay [9] concerns UACC-257 melanoma.
Assay [10] concerns M14 melanoma.

For `N#CC1C(=O)SC2c3ccccc3C(=O)c3ccccc3C12` (stereo not given), the growth in [1] is 107%; in assay [2], 94.9%; in assay [3], 101%; in assay [4], 98%; in assay [5] it was 101%; in [6], 101%. In addition, the growth in assay [7] is 113%; in assay [8] it was 114%; in assay [9], 101%; in assay [10], 109%.
In the case of `O=[N+]([O-])c1ccc(N=Nc2ccc(O)cc2O)cc1`, the growth was 83.2% in assay [1]; 20.6% in assay [2]; 72.5% in assay [3]; 47.4% in assay [4]; 20.6% in assay [5]; 78% in assay [6]. Further, the growth in assay [7] was 50.6%; in assay [8] it was 37.7%; in assay [9] it was 43.7%; in assay [10], 51.3%.
Take `CNc1ccc(N)cc1`: the growth was 121% in assay [1]; 135% in [2]; 98.1% in assay [3]; 99% in assay [4]; 214% in assay [5]; 114% in assay [6]. Besides, the growth in [7] is 108%; in assay [8] it was 96.8%; in [9] it was 137%; in [10], 112%.
Turning to `O=C1c2ccccc2C(=O)N1c1ccccc1`, the growth in assay [1] was 109%; in assay [2], 106%; in assay [3], 105%; in assay [4], 89.7%; in assay [5] it was 112%; in assay [6], 108%. Besides, the growth in assay [7] was 94.9%; in assay [8], 103%; in assay [9] it was 101%; in assay [10] it was 106%.
Regarding `CC(=O)C(=Cc1ccc(C=C(C(C)=O)C(C)=O)cc1)C(C)=O`, the growth in [1] is 23.6%; in [2] it was 2.87% (active); in [3] it was -18.6% (active); in [4], -3.61% (active); in assay [5] it was -58.5% (active); in [6], 19.7%. For the same molecule, the growth in [7] is 86.4%; in [8], -1.57% (active); in assay [9], 19.1%; in assay [10] it was 4.86% (active).
For `OC(CNc1ccnc2cc(Cl)ccc12)CNc1ccnc2cc(Cl)ccc12`, the growth in assay [1] is 57.4%; in assay [2], 2.44% (active); in assay [3], -77.9% (active); in assay [4], -56.5% (active); in assay [5] it was 97.4%; in [6], 82.2%. Moreover, the growth is 71.6% in assay [7], -79.8% (active) in [8], 93.5% in assay [9] and 20.1% in [10].
Regarding `NC(=S)N/N=C\c1nccc2c(C(F)(F)C(F)(F)C(F)(F)F)cccc12`, the growth in [1] is 1.56% (active); in assay [2], 4.7% (active); in [3] it was -3.69% (active); in assay [4], 36.9%; in assay [5], -11.7% (active); in assay [6], 13%. The growth was 7.4% (active) in assay [7], -10.3% (active) in assay [8], -18.2% (active) in assay [9] and -19.2% (active) in assay [10].
On to `CC(=Nc1ccc(N(C)C)cc1)c1ccccc1`, for which the growth in assay [1] is 46.9%; in assay [2], 22.5%; in assay [3] it was 85.5%; in assay [4] it was 66.5%; in assay [5], 72.8%; in assay [6], 82.3%. The growth in assay [7] was 44.4%; in [8], 56.7%; in [9] it was 59.4%; in [10] it was 66.1%.
Take `O=C(Nc1cccc(Br)c1)Oc1ccc(Cl)c2cccnc12`: the growth is 42.2% [100 µM] in [1]; 10.4% [100 µM] in assay [2]; 27% [100 µM] in assay [3]; 20.1% [100 µM] in assay [4]; 51.6% [100 µM] in assay [5]; 16.4% [100 µM] in assay [6]. Further, the growth was 12.1% [100 µM] in assay [7], 9.36% [100 µM] (active) in [8], 7.32% [100 µM] (active) in assay [9] and 8.2% [100 µM] (active) in [10].
In the case of `COC(=O)C(CSC(c1ccccc1)(c1ccccc1)c1ccccc1)NC(=O)C(CC(N)=O)NC(=O)OCc1ccccc1` (stereo not drawn) (Cbz-Asn-Cys(Trt)-OMe; configuration not given here), the growth is 13.4% in assay [1]; 25.4% in assay [2]; 27.1% in assay [3]; 12.5% in assay [4]; 34.1% in [5]; 18% in assay [6]. Also, the growth in assay [7] is 20.1%; in [8], -22% (active); in [9] it was 59.1%; in [10] it was -57.4% (active).
As to `O=C1N[C@H]2[C@H](CS[C@H]2CCCCC(=O)N(CCP(c2ccccc2)c2ccccc2)CCP(c2ccccc2)c2ccccc2)N1`, the growth was 95.6% in [1]; 69.3% in [2]; 91.7% in assay [3]; 80.9% in assay [4]; 96.5% in assay [5]; 88.8% in [6]. For the same molecule, the growth in [7] is 83.6%; in assay [8], 99.5%; in assay [9], 79.6%; in assay [10], 97.3%.
Regarding `Cc1cc(C(C)(CC(C)C)c2ccc(O)c(C)c2)ccc1O`, the growth in assay [1] was 112%; in [2], 97.1%; in assay [3] it was 109%; in assay [4], 88%; in [5], 93%; in assay [6], 104%. Moreover, the growth in assay [7] is 97.8%; in assay [8] it was 96.6%; in assay [9], 84.8%; in assay [10] it was 94.2%.

The values are drawn from PubChem BioAssay (NCI).
